Source: PubChem BioAssay (National Center for Advancing Translational Sciences (NCATS))
JMJD2A Tudor – blocks the human JMJD2A Tudor domain | AlphaScreen JMJD2A-Tudor / H3K4me3 peptide binding | Potency, µM (top dose mostly 114 µM), actives largely listed as inhibitors | 390,000 compounds, 4.4% hits; further: nearly all actives have a fitted effect of over 50% in size
G9a inh – inhibitors of human histone lysine methyltransferase G9a; Potency, µM (series often up to 102 µM), usual class: inhibitors; G9a H3K9 monomethylation, AlphaScreen, 2 h; AID 504332; Q96KQ7; 350,000 compounds, 8.8% hits; further: nearly all actives have a fitted effect of over 75% in size
Target sequence (Q96KQ7 913-1193 limits assumed): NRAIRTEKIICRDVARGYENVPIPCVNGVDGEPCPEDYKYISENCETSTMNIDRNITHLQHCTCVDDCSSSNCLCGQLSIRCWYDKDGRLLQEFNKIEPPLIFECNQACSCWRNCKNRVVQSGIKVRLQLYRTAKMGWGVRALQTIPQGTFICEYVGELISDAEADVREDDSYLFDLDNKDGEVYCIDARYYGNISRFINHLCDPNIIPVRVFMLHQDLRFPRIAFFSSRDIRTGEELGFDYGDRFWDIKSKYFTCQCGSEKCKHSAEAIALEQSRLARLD
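AlphaScreen read-out: biotin-H3K9 peptide (500 nM) methylation by 20 nM enzyme with 20 uM SAM, 2 h at room temperature after 15 min compound preincubation; anti-monomethyl H3K9 antibody plus donor/acceptor beads, 10 min dark.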
Sfp PPTase inh – inhibitors of Bacillus subtilis Sfp phosphopantetheinyl transferase | Q9F4F7 | 310,000 compounds, 3.5% hits | Biochemical Sfp PPTase activity, qHTS | Potency, µM, actives largely listed as inhibitors;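 further: the enzyme is Sfp with the accession as filed and its product quenches rhodamine fluorescence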
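Reaction rates are the 30-min fluorescence difference (ex 525, em 598 nm) in wells containing 15 nM Sfp, 5 uM rhodamine-CoA and 12.5 uM BHQ-2-YbbR at pH 7.6 with 10 mM MgCl2.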
HP1b chromo inh – HP1-beta chromodomain-methylated histone interaction inhibition; Potency, µM (highest dose often 114 µM), most hits filed as inhibitors; 390,000 compounds, 0.56% hits; AlphaScreen HP1-beta / biotin-H3K9me3 peptide binding; further: nearly all actives have a fitted effect of over 70% in size
Target sequence (P83916 whole entry, looked up): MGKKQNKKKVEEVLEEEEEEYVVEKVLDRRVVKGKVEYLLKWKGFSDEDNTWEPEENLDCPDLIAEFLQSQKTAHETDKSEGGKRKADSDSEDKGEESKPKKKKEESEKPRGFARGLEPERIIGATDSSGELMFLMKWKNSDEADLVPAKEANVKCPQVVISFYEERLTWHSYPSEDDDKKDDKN
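HP1-beta protein (50 nM final) preincubated 30 min at room temperature with biotinylated H3(1-18)K9me3 peptide (50 nM) in PBS pH 7.4, 0.01% Tween-20, then compound added for 30 min. AlphaScreen streptavidin donor/nickel chelate acceptor beads (10 ug/mL final), 30 min dark, luminescence read.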
BAZ2B block – BAZ2B (human) inhibition; Potency, µM (doses to about 114 µM), hits mostly inhibitors; Q9UIF8; AlphaScreen BAZ2B-H3K14Ac peptide displacement; 360,000 compounds, 4.4% hits; AID 504333; further: nearly all actives have a fitted effect of over 60% in size
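AlphaScreen displacement: compounds (up to 110uM) incubated 30 min at room temperature with a preformed 50 nM BAZ2B/50 nM biotinylated H3K14Ac peptide complex in PBS pH 7.4 with Tween-20. Donor and acceptor beads at 10 ug/mL final added, 20 min light-protected before reading.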
Large screens that a line does not name were inactive. An excerpt weighted towards active compounds, which were near 12% of everything screened. The call rests on the fitted dose curve; in most records, active means well fitted curve in the direction sought with a large enough effect; inconclusive means small, poorly fitted or top-dose-only effect, or another doubt; inactive means no such curve, though single readings can be large; an effect the other way counts as inactive or inconclusive.

COC(=O)C1=C(C)NC(=O)/C1=C\c1cc(C)n(-c2ccccc2F)c1C	BAZ2B block 45µM (no result: G9a inh)
CC(C)C(CCNC(=O)CC(Cc1ccccc1)c1ccco1)c1ccco1 (configuration not stated)	JMJD2A Tudor inconclusive, BAZ2B block 50.1µM
CCC(=O)Nc1nc(CC(=O)Nc2ccccc2OC)cs1	none
COc1cc(-c2oc3cc(O)cc(O)c3c(=O)c2O[C@@H]2O[C@H](CO)[C@@H](O)[C@H](O)[C@H]2O)cc(OC)c1O	none (no result: JMJD2A Tudor, G9a inh, HP1b chromo inh, BAZ2B block)
CCOc1cc2[nH]c(=S)n(Cc3ccc(C(=O)NCCCN4CCOCC4)cc3)c(=O)c2cc1OCC	G9a inh 25.1µM
Cc1cccc(OCC(=O)Nc2c(C(=O)N3CCN(c4ccccc4)CC3)oc3ccccc23)c1	G9a inh inconclusive (no result: Sfp PPTase inh)
COc1ccc(N2CCN(CC(O)COC(C)(C)C)CC2)cc1 (configuration not stated)	JMJD2A Tudor 17.8µM, G9a inh 10µM, HP1b chromo inh inconclusive, BAZ2B block 44.7µM
C[n+]1cn(CC(O)COCc2ccccc2)c2ccccc21 (configuration not stated)	BAZ2B block inconclusive (no result: G9a inh)
Cc1c(NC(=O)Nc2cccs2)cccc1[N+](=O)[O-]	G9a inh inconclusive, Sfp PPTase inh 50.1µM
CCOC(=O)c1c(N)sc(C(=O)Nc2ccccc2)c1C	Sfp PPTase inh 20µM, HP1b chromo inh inconclusive
Cc1nc(SCC(=O)NC(=O)NCc2ccco2)nc(C)c1C	G9a inh 50µM, Sfp PPTase inh inconclusive, BAZ2B block inconclusive
O=C(O)C1=C(Nc2ccccc2)OCC1=O	JMJD2A Tudor inconclusive, G9a inh 40µM
CCOC(=O)C1=C(C)OC(N)=C(C#N)C1c1cc2cc(C)ccc2nc1N1CCCCC1 (configuration not stated)	G9a inh 10µM
CC(=O)c1sc(NC(C)c2ccccc2)nc1C (configuration not stated)	none
Cc1ccccc1S(=O)(=O)NC1OC(=O)C(Oc2ccccc2)=C1Br (configuration not stated)	G9a inh 50µM, BAZ2B block inconclusive
Cc1ccc(C)c2[nH]c(=O)c(CN(CCN3CCOCC3)Cc3nnnn3CC3CCCO3)cc12 (configuration not stated)	G9a inh inconclusive, Sfp PPTase inh inconclusive (no result: BAZ2B block)
O=[N+]([O-])c1cc(CSC2=NCCN2)ccc1O	G9a inh 25µM, BAZ2B block inconclusive
O=C(CCC(=O)N/N=C/c1cc(Cl)cc(Cl)c1O)NCc1ccccc1	JMJD2A Tudor 28µM (no result: G9a inh)
Cc1ccc2sc(N(Cc3cccnc3)C(=O)CCOc3ccccc3)nc2c1C	none (no result: Sfp PPTase inh)
Cc1ccccc1OCc1ccc(-c2nc(C#N)c(NCc3cccnc3)o2)o1	JMJD2A Tudor 15.8µM, G9a inh 11.2µM, BAZ2B block 31.6µM (no result: Sfp PPTase inh)
COc1ccccc1NS(=O)(=O)c1cc(NC(=O)CCC2CCCC2)ccc1N1CCOCC1	G9a inh 1.4µM, BAZ2B block inconclusive
CN(C(=O)c1ccc(NC(=O)Cc2ccc(NC(=O)C3CCCN(C(=O)C4CC4)C3)cc2)cc1)C1CCCC1 (configuration not stated)	none (no result: G9a inh, Sfp PPTase inh, BAZ2B block)
CN(C)CCN(C(=O)c1ccc(Br)s1)c1nc2cc3c(cc2s1)OCCO3	G9a inh inconclusive, Sfp PPTase inh 56µM (no result: BAZ2B block)
CCOC(=O)C1(C)/C(=N/Nc2cccc(Cl)c2)C(=O)C(=O)N1c1ccccc1 (configuration not stated)	JMJD2A Tudor 28µM, G9a inh inconclusive, HP1b chromo inh inconclusive, BAZ2B block inconclusive
Cc1cccc(NC(=S)N/N=C2/CCCCc3ccccc32)c1	JMJD2A Tudor inconclusive, HP1b chromo inh inconclusive, BAZ2B block 40µM
COC(=O)[C@]1(C)N[C@H](CN(C)S(=O)(=O)c2ccc(F)cc2)[C@@H]2C(=O)N(C)C(=O)[C@@H]21	none (no result: G9a inh, Sfp PPTase inh, BAZ2B block)
O=C(CSc1nc(-c2ccc(F)cc2)[nH]c1-c1ccccc1)Nc1ccccc1	none (no result: Sfp PPTase inh)
COc1cc(/C=C/C(=O)c2ccc3c(c2)OCO3)cc(Cl)c1O	JMJD2A Tudor inconclusive, G9a inh 44.7µM, HP1b chromo inh inconclusive, BAZ2B block inconclusive
CCCC[C@@H]1C=C(C(=O)O)[C@H](c2ccc(C)cc2)N1S(=O)(=O)c1ccc(C)cc1	none (no result: G9a inh, Sfp PPTase inh, BAZ2B block)
CCOC12NC(=O)CC(=O)N1C(c1ccccc1)=CS2 (configuration not stated)	G9a inh 50µM
C=CCn1c(SCC(=O)N(C)C2CCS(=O)(=O)C2)nnc1-c1ccccc1 (configuration not stated)	G9a inh 56µM (no result: Sfp PPTase inh)
C[C@@H](C(=O)N=c1sc2ccccc2n1C)N1C(=O)C2CC=CCC2C1=O (some centres not stated)	none (no result: G9a inh, Sfp PPTase inh, BAZ2B block)
Cc1c(C(=O)N2CCN(S(=O)(=O)c3ccc(F)cc3)CC2)oc2ccccc12	G9a inh 50.1µM (no result: Sfp PPTase inh)
CCOC(=O)C1(N(CC)CC)Sc2cc(C)ccc2NC1=O (configuration not stated)	G9a inh inconclusive, BAZ2B block inconclusive
Cc1ccc([N+](=O)[O-])c(Oc2ncnc3c2oc2ccccc23)c1	none (no result: Sfp PPTase inh)
CC1=C(C)CC(C(=O)Nc2nccs2)C(C(=O)O)C1 (configuration not stated)	none
CCCC12CN3CC(C)(CN(C1)C3c1cn(CC)c3ccccc13)C2=O (configuration not stated)	JMJD2A Tudor inconclusive (no result: Sfp PPTase inh)
CN(Cc1ccccc1)C(=O)c1cccc(NC(=O)Cc2ccc(NC(=O)C3CCN(C(=O)C4CC4)CC3)cc2)c1	none (no result: G9a inh, Sfp PPTase inh, BAZ2B block)
O=C(/C=C/c1ccccc1)Nc1cccnc1Cl	none
Cc1cccc2nc(CSc3ccccc3C(=O)O)cn12	none
Cc1cc2c(cc1NC(=O)c1ccccc1Cl)n(C)c(=O)c(=O)n2C	none (no result: Sfp PPTase inh)
Cc1ccc(C)c(NC(=O)CN(C)C(=O)c2cc(S(=O)(=O)N3CCOCC3)ccc2N2CCCC2)c1	none
COC(=O)N/N=C/c1c[nH]c2ccccc12	none
COC(=O)C(CCSC)NC(=O)c1cc2c(n(-c3ccc(Cl)cc3)c1=O)CCCC2=O (configuration not stated)	none (no result: Sfp PPTase inh)
CCS(=O)(=O)N1Cc2ccccc2CC1C(=O)NCCc1ccccc1 (configuration not stated)	none
CC(C)(C)c1ccc(Nc2nc(C#N)nc(NC3CCCC3)n2)cc1	none (no result: G9a inh, Sfp PPTase inh, HP1b chromo inh, BAZ2B block)
CN(c1ccc(O)cc1)c1nc(-c2ccccc2)cs1	G9a inh inconclusive, BAZ2B block 50µM
Cc1ccc(-c2n[nH]c3c2C(c2ccc(C(C)(C)C)cc2)NC3=O)cc1 (configuration not stated)	none (no result: Sfp PPTase inh, BAZ2B block)
O=C(O)C1CCCCC1C(=O)Nc1ccc(S(=O)(=O)N2CCOCC2)cc1 (configuration not stated)	JMJD2A Tudor 56µM (no result: G9a inh, Sfp PPTase inh, BAZ2B block)
CC(=O)NC(c1ccccc1)c1cc(Cl)c2cccnc2c1O (configuration not stated)	JMJD2A Tudor inconclusive, BAZ2B block 35µM (no result: G9a inh)
